Screening data deposited in PubChem by Broad Institute.
mut p53 react – mutant p53 pathway reactivation; SW480 PUMA-promoter luciferase; activation, % at 9.98 µM; 28,000 tested, 1.5% active; in the data active means activation above about 52%
STK33 inh – human STK33 kinase inhibition; ADP-Glo luminescence, MBP substrate; inhibition, % at 12.5 µM; 27,000 tested, 0.44% active; in the data active means inhibition above about 20%
Target sequence (Q9BYT3 whole entry, looked up): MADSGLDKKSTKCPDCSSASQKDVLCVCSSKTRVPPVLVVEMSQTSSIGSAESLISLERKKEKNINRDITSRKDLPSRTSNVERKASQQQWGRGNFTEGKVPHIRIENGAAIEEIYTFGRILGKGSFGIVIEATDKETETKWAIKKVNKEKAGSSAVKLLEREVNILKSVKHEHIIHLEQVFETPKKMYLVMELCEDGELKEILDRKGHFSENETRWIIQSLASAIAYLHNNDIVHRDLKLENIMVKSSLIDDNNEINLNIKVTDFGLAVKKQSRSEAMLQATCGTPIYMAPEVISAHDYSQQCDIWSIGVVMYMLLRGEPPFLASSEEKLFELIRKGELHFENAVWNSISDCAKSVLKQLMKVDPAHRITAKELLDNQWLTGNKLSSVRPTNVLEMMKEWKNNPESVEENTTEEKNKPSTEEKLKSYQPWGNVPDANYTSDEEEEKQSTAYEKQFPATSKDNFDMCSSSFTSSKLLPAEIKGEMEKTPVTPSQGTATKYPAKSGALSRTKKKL
NOMO-1 viab – STK33 inhibitor candidate reducing NOMO-1 cell viability; AID 2330; inhibition, % (test concentration not listed); NOMO-1 AML viability, CellTiter-Glo luminescence, 72 h; 37,000 tested, 7.5% active; in the data active means inhibition above about 80%
MITF inh – MITF inhibition. AID 2240. TRPM1 promoter luciferase, luminescence, 24 h. 37,000 tested, 0.28% active. inhibition, % (no concentration beside the values); in the data active means inhibition above about 85%;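 further: human melanocyte line stably carrying TRPM1 promoter luciferase reporter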
Active calls of the source: *; ? = inconclusive; nt = not tested or not shown. This excerpt belongs to a sample that is enriched for hits.

SMILES	mut p53 react	STK33 inh	NOMO-1 viab	MITF inh
C[C@H](CO)N1C[C@H](C)[C@@H](CN(C)Cc2ccc(Oc3ccccc3)cc2)Oc2c(NC(=O)c3cnccn3)cccc2C1=O	nt	nt	106*	1
CC1CN(C2=NC(=O)/C(=C/c3ccccc3)S2)CC(C)O1 (configuration not stated)	nt	nt	25	9
C[C@H]1CN([C@@H](C)CO)C(=O)c2cc(NC(=O)Nc3ccccc3)ccc2O[C@@H]1CN(C)Cc1ccc(C(F)(F)F)cc1	nt	nt	?	11
Cc1cccc(N2C(=O)CC(SCC(=O)Nc3ccccc3)C2=O)c1 (configuration not stated)	0	-1	-19	-12
Cc1ccc(C(=O)CC(C(=O)c2ccc(C(F)(F)F)cc2)c2cccs2)cc1 (configuration not stated)	3	nt	nt	nt
Cc1ccc(S(=O)(=O)Nc2ccc3c(c2)C(=O)N([C@H](C)CO)C[C@H](C)[C@@H](CN(C)Cc2ccc(Oc4ccccc4)cc2)O3)cc1	nt	nt	6	-1
C[C@@H]1CN([C@@H](C)CO)C(=O)c2cccc(NC(=O)Nc3ccc(C(F)(F)F)cc3)c2O[C@@H]1CN(C)Cc1ccc2c(c1)OCO2	nt	nt	106*	-2
c1ccc(-c2ccc3c4ccccc4cc-3o2)cc1	nt	nt	106*	18
C[C@@H]1CN([C@H](C)CO)C(=O)c2cc(NC(=O)NC3CCCCC3)ccc2O[C@H]1CN(C)Cc1ccc(-c2ccccc2)cc1	nt	nt	?	-8
N#CCCN(Cc1ccco1)S(=O)(=O)c1ccccc1	-4	-3	-6	-16
O=C1CC(c2ccc(O)c(O)c2)Oc2cc(O)cc(O)c21 (configuration not stated)	17	nt	nt	nt
C[C@H]1CN([C@@H](C)CO)C(=O)c2cc(NC(=O)Nc3ccccc3)ccc2O[C@H]1CN(C)Cc1ccc(C(=O)Nc2ccccc2N)cc1	nt	nt	?	8
C[C@@H]1CN([C@H](C)CO)C(=O)c2cccc(NC(=O)CCCCCC(=O)Nc3ccccc3N)c2O[C@@H]1CN(C)Cc1ccc(-c2ccccc2)cc1	nt	nt	126*	4
C[C@@H]1CN([C@@H](C)CO)C(=O)c2cc(NS(=O)(=O)c3ccc(Cl)cc3)ccc2O[C@@H]1CN(C)Cc1ccc(Oc2ccccc2)cc1	nt	nt	114*	35
Cc1ccc(C)c(NC(=O)CN(c2cccc(F)c2)S(C)(=O)=O)c1	64*	-3	14	10
O=C(CNS(=O)(=O)c1ccccc1)Nc1cc(Cl)cc(Cl)c1	0	-3	9	5
Cc1cc(Cl)cc(Cl)c1OCC(=O)Nc1cccc(NC(=O)c2ccccc2Cl)c1	18	-1	29	40
C[C@@H]1CN([C@H](C)CO)C(=O)Cc2cc(NC(=O)Cc3cn(C)c4ccccc34)ccc2O[C@@H]1CN(C)Cc1ccc(Cl)c(Cl)c1	nt	1	95*	20
Cc1ccc(C)c(C(Nc2ccccn2)c2ccc3ccc(C)nc3c2O)c1 (configuration not stated)	-21	?	107*	44
C[C@H]1CN([C@@H](C)CO)C(=O)c2cccc(NC(=O)CCCCCC(=O)Nc3ccccc3N)c2O[C@@H]1CN(C)CC1CC1	nt	nt	120*	41
C[C@@H]1CN([C@H](C)CO)C(=O)c2cc(NS(=O)(=O)c3ccc(Cl)cc3)ccc2O[C@@H]1CN(C)Cc1ccc(Oc2ccccc2)cc1	nt	nt	122*	36
C[C@H]1CN([C@@H](C)CO)C(=O)c2cccc(NC(=O)Nc3ccc(C(F)(F)F)cc3)c2O[C@H]1CN(C)Cc1ccccc1	nt	nt	41	-16
CC1(C)[C@H](O)CC[C@@]2(C)[C@@H]3CC[C@](C)(C(O)CO)CC3=CC[C@H]12 (some centres not stated)	13	0	-1	-4
C[C@@H]1CN([C@H](C)CO)C(=O)c2cc(NC(=O)NC3CCCCC3)ccc2O[C@@H]1CN(C)Cc1ccc(-c2ccccc2)cc1	nt	nt	87*	-12
Cc1ccc(S(=O)(=O)N(C)C[C@@H]2Oc3ccc(NC(=O)Nc4ccc5c(c4)OCO5)cc3CC(=O)N([C@@H](C)CO)C[C@@H]2C)cc1	nt	-1	108*	26
SMILES	mut p53 react	STK33 inh	NOMO-1 viab	MITF inh
COC(=O)Nc1nc2ccc(C(=O)c3ccccc3)cc2[nH]1	-65	9	110*	30
CCc1ccccc1NC(=O)c1ccccc1S(=O)(=O)c1ccccc1[N+](=O)[O-]	-4	-9	-6	11
Cc1cccc(NC(=O)Cn2cnc3sc(-c4ccccc4)cc3c2=O)c1	-6	4	13	-9
Cc1[nH]c2ccccc2c1C(=O)CSc1nc2scc(-c3ccco3)c2c(=O)n1-c1ccccc1	14	-1	22	-22
Cc1sc(NC(=O)c2cc(-c3ccccc3)nc3ccccc23)c(C(=O)NCc2cccnc2)c1C	-11	1	46	-14
COc1ccc(NC(=O)Nc2cccc3c2O[C@@H](CN(C)Cc2ccc(C(=O)Nc4ccccc4N)cc2)[C@@H](C)CN([C@@H](C)CO)C3=O)cc1	nt	nt	129*	12
C[C@H]1CN([C@@H](C)CO)C(=O)c2cc(NC(=O)Nc3ccc4c(c3)OCO4)ccc2O[C@H]1CN(C)Cc1ccncc1	-52	2	95*	-3
CC(O)(C(=O)Nc1ccc(S(=O)(=O)c2ccccc2)cc1)C(F)(F)F (configuration not stated)	nt	-4	38	-5
C[C@H](CO)N1C[C@H](C)[C@H](CN(C)S(=O)(=O)c2ccccc2)Oc2c(NC(=O)c3nc4ccccc4s3)cccc2C1=O	nt	nt	88*	23
COc1cc(C)c2c(c1C=O)Oc1c(c(C)c(O)c3c1C(O)OC3=O)OC2=O (configuration not stated)	nt	15	0	-7
C[C@H]1CN([C@@H](C)CO)C(=O)c2cccc(NC(=O)NC3CCCCC3)c2O[C@H]1CN(C)Cc1ccc(Cl)c(Cl)c1	nt	nt	40	41
CC(C)Cc1ccc(S(=O)(=O)N2c3cc(F)ccc3CCC2C)cc1 (configuration not stated)	-5	nt	nt	nt
O=c1cc(-c2ccccc2)oc2cc(O)ccc12	77*	17	-7	-56
Cc1ccc(S(=O)(=O)c2c(C)nn(C(C)(C)C)c2OC(=O)c2ccccc2C(F)(F)F)cc1	-7	0	61	7
C[C@@H]1CN([C@@H](C)CO)C(=O)c2cc(NC(=O)Nc3ccccc3)ccc2O[C@H]1CN(C)Cc1ccc(C(F)(F)F)cc1	nt	nt	79	18
C=CCN(C(C)=O)c1nc(C)c(Br)c(OC)n1	nt	nt	13	8
COc1ccc(S(=O)(=O)N(C)CC(=O)Nc2cccc(C(F)(F)F)c2)cc1C	4	0	18	30
O=C(CN1CCc2ccccc21)Nc1scc2c1c(=O)oc1ccccc12	nt	nt	5	-4
C[C@@H]1CN([C@@H](C)CO)C(=O)c2cc(NC(=O)Nc3ccc(F)cc3)ccc2O[C@@H]1CN(C)Cc1ccc(Cl)c(Cl)c1	nt	2	113*	74
C[C@@H]1CN([C@H](C)CO)C(=O)c2cc(NC(=O)Nc3ccc(F)cc3)ccc2O[C@H]1CN(C)Cc1ccc(Cl)c(Cl)c1	nt	0	15	5
CCOC(=O)CNC(=O)c1cc(-c2ccccn2)nc2c(C)c(Cl)ccc12	-2	0	97*	-24
CC(C)(C)c1cc(O)c(C(C)(C)C)cc1O	nt	0	114*	25
COc1ccc(NC(=O)Nc2cccc3c2O[C@@H](CN(C)Cc2ccc(-c4ccccc4)cc2)[C@@H](C)CN([C@H](C)CO)C3=O)cc1	nt	nt	113*	-9
C[C@H]1CN([C@@H](C)CO)C(=O)Cc2cc(NC(=O)Nc3ccccc3)ccc2O[C@H]1CN(C)Cc1ccc(C(F)(F)F)cc1	nt	nt	127*	29
C[C@H]1CN([C@@H](C)CO)C(=O)c2cc(NC(=O)NC3CCCCC3)ccc2O[C@H]1CN(C)Cc1ccncc1	-57	-2	100*	-13
C[C@@H]1CN([C@H](C)CO)C(=O)c2cc(NC(=O)Nc3ccccc3)ccc2O[C@@H]1CN(C)C(=O)Nc1ccc(C(F)(F)F)cc1	-17	nt	87*	-1
O=C(COc1cccc(NC(=O)c2ccc(Cl)cc2)c1)c1ccccc1	16	1	25	29
